The panel holds about 83,000 compounds, 20% with a hit somewhere; the sample as a whole holds those more often.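 Results are percent growth after 48 hours of single-concentration exposure. 100 means growth as in untreated cells, lower positive values show inhibition; negative values down to -100 show cell death.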 Calls of active or inactive are those of the source.

The test system of this test is IGROV1 ovarian. Briefly: NCI-60 one-dose screen, 48 h (100 = growth as untreated, 0 = no growth, -100 = all killed). The conditions noted are these: 10 µM. The protocol: Growth inhibition of the IGROV1 human tumor cell line is measured as a screen for anti-cancer activity. Cells are grown in 96 well plates and exposed to the test compound for 48 hours. Compounds are tested at a single concentration, which is 10^-5 M for most compounds. The reported endpoint is percent growth (GI% or GIPRCNT), where numbers from 0 - 100% represent growth inhibition, and numbers from -100% - 0 represent cell death. For example, a value of 40 represents 60% growth inhibition. A value of 0 means no net growth occurred over the course of the experiment. A value of -40 indicates 40% of cells at the beginning of the experiment died by the end of the experiment. A value of -100 means all cells are dead at the end of the experiment.
NCI-60 Human Tumor Cell Lines Screen was performed using the standard one-dose NCI protocol, which is described in more detail at https://dtp.cancer.gov/discovery_development/nci-60/default.htm.
Compounds with GIPRCNT values below 10 were considered active. Activity score was based on GIPRCNT using the following formula: […]
Score is 0 for GIPRCNT values of 100 or above, 50 for GIPRCNT values of 0, and 100 for GIPRCNT values of -100.
Consider `O=C(CC(=O)Nc1ccc(Oc2ncnc3scc(Nc4n[nH]c(=S)s4)c23)cc1)Nc1ccc(Br)cc1`, for which the growth is 106% (inactive).

Turning to `COc1ccc(Cc2nn(CC(=O)N/N=C/c3ccc(Br)cc3)c(=O)c3c(C)noc23)cc1`, the growth was 37.6% (inactive). The result for `COc1ccc(C(=O)COc2ccc(NC(=O)Nc3ccc(Cl)c(C(F)(F)F)c3)cc2)cc1` reads 49.9% (inactive); that for `O=C1NC2C=CC=CC2/C1=C1/SC(=S)N(C2CC(=O)N(c3ccc(Br)cc3)C2=O)C1=O` (stereo not given), 100% (inactive). The result for `COc1ccc(C2c3sc4ccc(C)cc4c3Oc3nc(N)nc(N)c32)cc1` (stereo not given) reads 79.1% (inactive); that for `COc1ccc2[nH]cc(-c3nc(N)nnc3-c3cn(C)c4ncc(Br)cc34)c2c1`, 3.82% (active); that for `Cc1ccc(-c2nc(C#N)c(S(=O)(=O)N3CCN(S(C)(=O)=O)CC3)o2)cc1`, 54.9% (inactive). As to `O=C(CN1CCN(c2ncnc3c2cnn3-c2ccccc2)CC1)Nc1ccc(Br)cc1`, the growth was 58.1% (inactive). For the compound `Fc1ccc(/C=C/c2nc3ccccc3n3c(-c4ccc(Cl)cc4)nnc23)cc1`, the growth is 72.2% (inactive). As to `COC(=O)CNC(=O)COc1c(OC)c(OC)cc2oc(-c3cccc(C(=O)Nc4ccc(Cl)cc4)c3)cc(=O)c12`, the growth was 58.4% (inactive).

On to `O=C(Nc1ccc(OCc2ccc(Cl)cc2)cc1)Nc1ccc(Cl)c(C(F)(F)F)c1`, for which the growth was 47.6% (inactive).

Turning to `COc1cc2oc(-c3cccc(C(=O)Nc4ccc(Cl)cc4)c3)cc(=O)c2c(OCCNC(=O)[C@@H](N)CO)c1OC`, the growth was 57.9% (inactive).

As for `COc1ccccc1-n1cc(C#N)c(N)c1C(=O)c1ccc(Cl)cc1Cl`, the growth is 38% (inactive). As to `O=C(Nc1ccc(Oc2ncnc3scc(Nc4n[nH]c(=S)s4)c23)cc1)C1(C(=O)Nc2cccc(C(F)(F)F)c2)CC1`, the growth was 70% (inactive). With `COc1ccc(NCc2cn(-c3ccc(C(=O)O)cc3)nc2-c2ccc(F)cc2)cc1C(F)(F)F`, the growth was 49.9% (inactive). For `O=C1S/C(=C\c2ccc([N+](=O)[O-])cc2)C(=O)N1CCN1CCCCC1`, the growth is 112% (inactive). On to `COc1cc(-c2nc3ccc(C)cc3[nH]2)ccc1OCc1nnc(-c2ccccc2Br)o1`, for which the growth is 90.3% (inactive). `COc1ccc(C2OC[C@@]3(C)C4CC[C@]5(C)C(CC=C6C7CC(C)(C)CC[C@]7(C(=O)O)CC[C@]65C)[C@@]4(C)C[C@@H](O)[C@@H]3O2)cc1` (stereo not given in full): the growth was 101% (inactive). For the compound `CCOc1ccc(/C=N/NC(=O)Cn2nc(Cc3ccc(OC)cc3)c3onc(C)c3c2=O)cc1`, the growth is 25.7% (inactive).

For `Fc1ccc(-c2csc(Nc3cccc(Nc4nc(-c5ccc(F)cc5)cs4)c3)n2)cc1`, the growth is 41.8% (inactive). In the case of `Cc1ccc2c(c1)C(=O)/C(=C/c1c[nH]c3ccccc13)S2`, the growth was 59.8% (inactive). As for `CCOC(=O)c1ccc(NC(=O)CSC(CC(=O)c2sc(Nc3ccccn3)nc2C)c2ccccc2F)cc1` (stereo not given), the growth is 14% (inactive). Consider `O=C(c1ccc(F)cc1)C(c1c[nH]c2ccccc12)c1c[nH]c2ccccc12`, for which the growth was 49.9% (inactive). The result for `COc1ccc(Cc2nn(CC(=O)N/N=C/c3ccc([N+](=O)[O-])cc3)c(=O)c3c(C)noc23)cc1` reads 82.9% (inactive); that for `Cn1cc(-c2nc(N)nnc2-c2c[nH]c3ccccc23)c2cc(Br)cnc21`, 23.2% (inactive); that for `Cn1cc(-c2nnc(N)nc2-c2c[nH]c3ccc(F)cc23)c2cc(Br)cnc21`, 50.4% (inactive). In the case of `Cc1ccc2sc3c(c2c1)Oc1nc[nH]c(=O)c1C3c1cccc(F)c1` (stereo not given), the growth was 89.2% (inactive). Take `O=C(CSc1nc2ccccc2c(=O)n1-c1ccc(Cl)cc1)Nc1ccc(-c2nc3ccc([N+](=O)[O-])cc3[nH]2)cc1`: the growth is 64.2% (inactive). Consider `O=C(c1ccccc1)c1ccc2nc(-c3ccccc3Br)[nH]c2c1`, for which the growth is -58.9% (active). For the compound `COc1ccc(C2c3sc4ccc(C)cc4c3Oc3nc[nH]c(=O)c32)cc1` (stereo not given), the growth was 83.6% (inactive). On to `O=C1NC(=S)S/C1=C\c1cn(-c2ccccc2)nc1-c1ccc([N+](=O)[O-])cc1`, for which the growth was 29.2% (inactive). Take `Cc1ccc(S(=O)(=O)N2CCN(S(=O)(=O)c3oc(-c4ccccc4)nc3C#N)CC2)cc1`: the growth was 80.5% (inactive). Regarding `COc1ccc(-n2c(SCC(=O)NNS(=O)(=O)c3ccccc3)nc3ccc(Cl)cc3c2=O)cc1`, the growth is 103% (inactive). As for `CC(C)(C)c1cc(/C=C2\S/C(=N/c3ncn[nH]3)NC2=O)cc(C(C)(C)C)c1O`, the growth was 17.7% (inactive).

On to `O=[N+]([O-])c1cccc(-c2nnc3c(/C=C/c4ccccc4O)nc4ccccc4n23)c1`, for which the growth is 68.8% (inactive).

Turning to `COc1cc(Nc2nc(O)c(/C=C3\C=Nc4ccccc43)s2)cc(OC)c1OC`, the growth was -40.2% (active). For `COc1cccc(O)c1/C=C1\SCc2cc3c(OC)cccc3[o+]c21`, the growth was 104% (inactive). For the compound `Cn1cc(/C=C(/SS/C(=C/c2cn(C)c3cccc(C(=O)O)c23)C(=O)O)C(=O)O)c2c(C(=O)O)cccc21`, the growth was 113% (inactive). As to `C#C[C@]1(O)CC[C@H]2[C@@H]3CC=C4c5sc(Nc6ccc(C(F)(F)F)cn6)nc5CC[C@]4(C)[C@H]3CC[C@@]21C`, the growth is 8.57% (active). In the case of `Cc1ccc(COc2ccc(NC(=O)Nc3ccc(Cl)c(C(F)(F)F)c3)cc2)cc1`, the growth is 79.2% (inactive).

These data come from PubChem BioAssay (NCI).
